Consider 16 molecules from PubChem BioAssay.

Test [1] is described as follows: compounds binding Alexa647 anti-His antibody – biochemical, small-molecule microarray, 635 nm fluorescence, artefact control for SMM control protein annotation, primary screen (AID 1128).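 Further: score merges feature fluorescence with signal-to-noise for each printed compound spot.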 The following applies: higher = more signal.
The subject of test [2] is Human papillomavirus type 1a E7 protein (residues 1-88). In words: HPV1a E7 small-molecule binders, primary screen, biochemical, small-molecule microarray, residues 1-88, 635 nm (AID 1129). The following applies: small-molecule microarray binding, fluorescence 635 nm; higher = more signal.
In test [3] the target is Focal adhesion kinase 1 (Homo sapiens) (UniProt Q05397). In words: PTK2 protein binding on printed compound slides – biochemical, small-molecule microarray, 635/667 nm fluorescence, BSA, DTT, primary screen (AID 1130).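 Further: composite of spot emission at 667 nm and signal to noise over triplicate slides.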 The following applies: 635 nm fluorescence, higher = more signal.
Chain of Focal adhesion kinase 1 (Homo sapiens) (Q05397 whole entry, looked up): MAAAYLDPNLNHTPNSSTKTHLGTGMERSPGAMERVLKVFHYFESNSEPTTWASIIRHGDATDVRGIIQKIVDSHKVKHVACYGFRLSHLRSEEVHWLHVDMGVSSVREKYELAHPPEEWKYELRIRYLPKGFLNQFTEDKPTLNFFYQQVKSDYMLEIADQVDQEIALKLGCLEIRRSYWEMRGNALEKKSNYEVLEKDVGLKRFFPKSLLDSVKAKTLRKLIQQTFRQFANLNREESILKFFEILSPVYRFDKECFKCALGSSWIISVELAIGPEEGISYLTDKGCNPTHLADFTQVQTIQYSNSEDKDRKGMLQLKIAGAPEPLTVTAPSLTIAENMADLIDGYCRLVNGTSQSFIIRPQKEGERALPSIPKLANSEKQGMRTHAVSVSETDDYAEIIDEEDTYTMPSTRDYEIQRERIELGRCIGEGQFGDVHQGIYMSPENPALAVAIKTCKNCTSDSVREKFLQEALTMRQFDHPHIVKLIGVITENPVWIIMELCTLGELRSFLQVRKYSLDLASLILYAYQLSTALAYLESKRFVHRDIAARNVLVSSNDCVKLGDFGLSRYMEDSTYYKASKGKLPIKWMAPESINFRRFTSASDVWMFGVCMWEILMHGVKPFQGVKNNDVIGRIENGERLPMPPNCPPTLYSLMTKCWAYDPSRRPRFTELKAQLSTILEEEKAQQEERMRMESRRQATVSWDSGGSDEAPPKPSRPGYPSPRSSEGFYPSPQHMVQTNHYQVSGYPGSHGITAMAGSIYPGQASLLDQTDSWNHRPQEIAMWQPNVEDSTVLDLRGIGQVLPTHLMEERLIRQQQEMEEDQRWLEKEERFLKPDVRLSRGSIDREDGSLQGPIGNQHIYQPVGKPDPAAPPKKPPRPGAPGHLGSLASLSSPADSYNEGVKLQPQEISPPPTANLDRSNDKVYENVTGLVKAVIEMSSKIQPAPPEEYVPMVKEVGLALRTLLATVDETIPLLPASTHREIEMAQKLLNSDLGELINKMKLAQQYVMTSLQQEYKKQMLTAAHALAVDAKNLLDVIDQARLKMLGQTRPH
The test system of test [4] is Fibrinogen (Alexa647-labelled). The test is described as follows: Alexa647-fibrinogen binding to printed small molecules – biochemical, small-molecule microarray, 635/667 nm fluorescence, artefact control for SMM control-protein annotation, profiling panel (AID 1131).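 Further: z-score merges 667 nm fluorescence with per-spot signal-to-noise over triplicate slides.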 The following applies: fibrinogen-A647 binding fluorescence, higher = more signal.
Test [5] has as its target Follistatin (Homo sapiens) (UniProt P19883). The test is described as follows: FST protein binding to printed compounds – biochemical, small-molecule microarray, 635/667 nm fluorescence, primary screen (AID 1132). The following applies: 635 nm fluorescence, higher = more signal.
The target of test [6] is Fibroblast growth factor 2 (Homo sapiens) (UniProt P09038). The test is described as follows: basic fibroblast growth factor binding to printed compounds – biochemical, small-molecule microarray, 635/667 nm fluorescence, primary screen (AID 1133). The following applies: FGF2, fluorescence 635/667, higher = more signal.
Chain of Fibroblast growth factor 2 (Homo sapiens) (P09038 whole entry, looked up): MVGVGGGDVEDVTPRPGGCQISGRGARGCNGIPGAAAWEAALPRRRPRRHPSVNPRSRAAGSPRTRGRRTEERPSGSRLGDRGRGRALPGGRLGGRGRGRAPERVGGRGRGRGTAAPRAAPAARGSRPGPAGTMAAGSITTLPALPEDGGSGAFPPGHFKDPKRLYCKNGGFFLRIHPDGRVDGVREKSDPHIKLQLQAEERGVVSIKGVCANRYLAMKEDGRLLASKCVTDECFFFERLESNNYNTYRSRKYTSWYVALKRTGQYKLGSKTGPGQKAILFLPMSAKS
Test [7] is described as follows: JC-1 mitochondrial potential readout, lung cancer cells – cell-based, A549, JC-1 fluorescence, basal, 24 h, 100 nL, profiling panel (AID 1138).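 Further: A549 lung adenocarcinoma cells under basal conditions with no added stimulus; test concentration not given here.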 The following applies: higher = more signal.
The subject of test [8] is Lefty1. The test is described as follows: Lefty1 protein binding to printed compounds – biochemical, small-molecule microarray, 635/667 nm fluorescence, primary screen (AID 1139). The following applies: fluorescence 635/667, higher = more signal.
Test [9] deals with wheat germ agglutinin (Triticum aestivum), Alexa647-labelled. The test is described as follows: Alexa647-WGA lectin binding to printed small molecules – biochemical, small-molecule microarray, 635/667 nm fluorescence, artefact control for SMM control-protein annotation, profiling panel (AID 1140).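 Further: score merges 667 nm feature emission with signal to noise over triplicate slides.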 The following applies: WGA-A647 binding, 635 nm fluorescence, higher = more signal.

In test [10] the target is Luciferin 4-monooxygenase (Photinus pyralis) (UniProt P08659). In words: inhibition of purified Photinus pyralis luciferase – biochemical, luminescence, purified enzyme, 2006 set, primary screen (AID 1141).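 Further: cell-free assay with purified firefly luciferase at 100 ng per well in PBS; test concentration not given here.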 The following applies: purified firefly luciferase, SteadyGlo luminescence, 30 min; higher = more signal, called active from +8 up or from −8 down.
Chain of Luciferin 4-monooxygenase (Photinus pyralis) (P08659 whole entry, looked up): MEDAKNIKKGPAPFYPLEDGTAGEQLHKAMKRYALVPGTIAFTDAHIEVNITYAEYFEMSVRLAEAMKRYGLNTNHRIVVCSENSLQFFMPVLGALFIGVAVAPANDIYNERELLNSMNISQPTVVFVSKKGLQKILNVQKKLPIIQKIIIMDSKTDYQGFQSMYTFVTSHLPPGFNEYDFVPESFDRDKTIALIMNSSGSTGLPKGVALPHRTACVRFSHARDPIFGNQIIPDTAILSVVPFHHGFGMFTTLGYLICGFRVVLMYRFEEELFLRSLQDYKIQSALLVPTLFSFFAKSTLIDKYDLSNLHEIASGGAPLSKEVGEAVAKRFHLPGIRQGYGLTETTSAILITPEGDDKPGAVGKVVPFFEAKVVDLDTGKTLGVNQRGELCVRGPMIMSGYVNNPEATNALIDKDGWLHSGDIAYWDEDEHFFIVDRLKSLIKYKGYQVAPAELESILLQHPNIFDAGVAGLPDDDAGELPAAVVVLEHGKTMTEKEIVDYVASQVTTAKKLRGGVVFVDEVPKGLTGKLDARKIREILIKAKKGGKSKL

Structures are written as SMILES. Active and inactive are the calls of the source.

Chain of Follistatin (Homo sapiens) (P19883 whole entry, looked up): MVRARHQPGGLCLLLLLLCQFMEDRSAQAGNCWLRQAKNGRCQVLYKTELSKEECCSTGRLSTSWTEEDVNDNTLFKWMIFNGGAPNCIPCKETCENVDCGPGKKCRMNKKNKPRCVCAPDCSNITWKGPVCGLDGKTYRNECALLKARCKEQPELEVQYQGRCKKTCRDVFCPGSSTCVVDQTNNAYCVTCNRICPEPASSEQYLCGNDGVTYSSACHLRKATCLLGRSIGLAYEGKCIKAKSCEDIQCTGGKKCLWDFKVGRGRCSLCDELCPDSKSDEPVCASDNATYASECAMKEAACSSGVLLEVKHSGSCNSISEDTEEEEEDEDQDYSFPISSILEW

As to `CC(CCN1CCCc2nc(C)c(C)cc21)=NOC[C@@H](O)COCc1ccco1`, the composite z-score in [1] is 0.215; in test [2], -2.13; in [3] it was 2.27; in test [4] it was -2.04; in test [5], 1.55; in test [6] it was 2.19. Moreover, the composite z-score was 1.86 in test [8] and -0.949 in test [9]. Further, the z-score is 0.694 in test [7] and -1.59 (inactive) in test [10].
`COC(=O)[C@H](C)NC(=O)CCC1CC(OC(=O)NCc2cccc3ccccc23)CC2(CCCC(COC(=O)NCc3ccccc3)O2)O1` (stereo not given in full): the composite z-score in test [1] came out at 0.432; in [2] it was 0.976; in test [3], 0.388; in test [4], 0.893; in test [5] it was 0.729; in [6] it was 0.846. The composite z-score came to 1.17 in [8] and 0.22 in test [9]. For the same molecule, the z-score is -0.139 in [7] and 1.09 (inactive) in test [10].
On to `C[C@@H](c1ccccc1)N1C(=O)[C@H]2[C@H]3[C@H](O)[C@H](O)CC(=NNC(=O)OCc4ccccc4)[C@@H]3CC[C@H]2C1=O`, for which the composite z-score in test [1] is -0.23; in test [2], -1.01; in test [3], 0.37; in [4], -0.864; in test [5] it was 1.43; in [6] it was 1.66. The figures for the composite z-score in test [8] and in test [9] were 1.39 and -0.212, respectively. The z-score is -0.383 in test [7] and 0.574 (inactive) in test [10].
Turning to `C[C@@H]1CC[C@H]2C(=O)O[C@@H](COc3ccc(C(C)(C)C)cc3)CN2[C@H]1c1ccc(Br)cc1`, the composite z-score in [1] is -0.0988; in test [2] it was -0.153; in test [3] it was -0.171; in test [4] it was 0.407; in [5] it was 0.0252; in [6] it was 0.0914. Also, the composite z-score worked out at 0.135 in test [8] and 0.0196 in test [9]. Also, the z-score is 0.784 in test [7] and 0.104 (inactive) in test [10].
As for `CC=CC1=C(CO)[C@H](O)[C@H]2O[C@H]2[C@@H]1O`, the composite z-score in test [1] is 0.343; in test [2] it was 0.23; in test [3], -0.401; in [4], -0.0599; in test [5] it was 0.937; in [6], 0.45. Further, the composite z-score in [8] was 0.911; in test [9] it was -0.0224. Also, the z-score in test [7] was -0.537; in test [10] it was -0.0811 (inactive).
For the molecule `CCN1C(=O)[C@H]2[C@H]3[C@H](O)[C@H](O)CC(=NO[C@H](C)c4cn([C@@H]5COC[C@H]5O)nn4)[C@@H]3CC[C@H]2C1=O`, the composite z-score was -1.33 in test [1]; -0.0712 in [2]; 0.339 in [3]; 0.178 in test [4]; -0.537 in [5]; 0.092 in [6]. In addition, the composite z-score is 0.371 in [8] and -0.215 in test [9]. Also, the z-score in test [7] is -0.444; in test [10], 0.846 (inactive).
Consider `CC(C)[C@@H](OCc1ccccc1)[C@H](C)C=NOC[C@@H](O)[C@H]1O[C@@H]2OC(C)(C)O[C@@H]2[C@H]1O`, for which the composite z-score is 2.33 in test [1]; 0.387 in test [2]; 0.137 in [3]; 0.941 in test [4]; 0.214 in test [5]; 0.635 in test [6]. Besides, the composite z-score in test [8] was determined as 0.768; in test [9], 0.234. The z-score in test [7] was -0.958; in [10], -0.587 (inactive).
As for `CCCCOC(OCCCC)C(O)CSc1ccc2ccccc2c1` (stereo not given), the composite z-score in [1] was 0.147; in [2] it was 0.776; in test [3] it was 0.0661; in test [4] it was 0.329; in [5], 0.586; in [6] it was 0.296. Further, the composite z-score in [8] is 0.489; in test [9], 0.264. Besides, the results for the z-score in test [7] and in [10] were 0.428 and -0.842 (inactive), respectively.
As for `CC(C)[C@@H](OCc1ccccc1)[C@H](C)C=NO[C@H](C)c1cn([C@@H]2COC[C@H]2O)nn1`, the composite z-score in test [1] was determined as 0.0202; in test [2] it was 0.693; in test [3] it was 0.279; in test [4] it was 0.0524; in test [5] it was 0.229; in [6], 0.422. Moreover, the composite z-score in test [8] was 0.957; in [9], -0.0886. For the same molecule, the figures for the z-score in [7] and in test [10] were -0.245 and 1.06 (inactive), respectively.
`CC(C)=CCCC(C)=CCON=C1[C@H]2CCn3c(=O)n(-c4ccccc4)c(=O)n3[C@H]2[C@H](O)[C@@H]2O[C@H]12`: the composite z-score stood at 0.645 in [1]; 1.14 in test [2]; 0.274 in test [3]; 0.712 in [4]; 1.19 in test [5]; 0.765 in test [6]. Moreover, the figures for the composite z-score in test [8] and in [9] were 0.808 and 0.505, respectively. Moreover, the z-score is 0.334 in [7] and -0.416 (inactive) in test [10].
Regarding `CO[C@@H](C1CCCCC1)[C@@H](C)[C@H](OCc1cccc(Br)c1)[C@@H](C)CO`, the composite z-score was -0.833 in test [1]; -0.0434 in [2]; -0.299 in test [3]; -0.106 in test [4]; 0.265 in test [5]; 0.286 in test [6]. The composite z-score in test [8] was 0.407; in test [9], -0.181. Besides, the z-score was -0.72 in [7] and 0.158 (inactive) in [10].
On to `CC(C)=CCCC(C)=CCON=C1C[C@@H](O)[C@@H](O)[C@@H]2[C@@H]3C(=O)N(c4cccc(Oc5ccccc5)c4)C(=O)[C@@H]3CC[C@H]12`, for which the composite z-score is 0.364 in test [1]; 1.03 in test [2]; 0.132 in [3]; 0.693 in [4]; 0.559 in test [5]; 0.252 in [6]. Moreover, the composite z-score was determined as 0.719 in test [8] and 0.197 in test [9]. Besides, the z-score in [7] was -0.137; in [10], 0.664 (inactive).
As to `O=C1C=C[C@@H](O)[C@@H]2[C@@H]3C(=O)N(Cc4ccccc4)C(=O)[C@@H]3CC[C@@H]12`, the composite z-score in test [1] is 0.0502; in test [2], 0.673; in [3] it was 0.168; in [4] it was 0.394; in test [5], 0.415; in [6] it was 0.484. Also, the values for the composite z-score in test [8] and in test [9] were 0.314 and 0.228, respectively. Moreover, the z-score in test [7] is 0.831; in test [10] it was -0.505 (inactive).
As to `CC(=O)OC[C@H]1O[C@H](CCON=C(C)CCN2CCCc3nc(C)c(C)cc32)C=C[C@@H]1OC(C)=O`, the composite z-score in test [1] was 1.22; in test [2], 1.14; in [3] it was 0.835; in [4] it was 0.441; in test [5], 1.15; in [6], 0.664. In addition, the composite z-score in [8] worked out at 0.997; in test [9], 0.0722. Besides, the z-score in test [7] was -0.349; in test [10] it was 0.591 (inactive).
In the case of `COC(=O)CC=C[C@@H](C)[C@@H](C=NOC(C)CN1CCCCc2nc(C)c(C)cc21)OC` (stereo not given in full), the composite z-score in test [1] stood at 1.4; in test [2], 0.981; in test [3], 0.847; in test [4], 0; in [5] it was 1.14; in test [6], 0.368. The values for the composite z-score in test [8] and in [9] were 1.24 and 0.259, respectively. The figures for the z-score in [7] and in test [10] were 0.855 and -0.183 (inactive), respectively.
On to `CCO[C@H](c1cc(OC)cc([N+](=O)[O-])c1OC)[C@H](C)[C@@H](OC)[C@H](C)C=CCC(=O)OC`, for which the composite z-score in [1] is -0.406; in test [2], 0.257; in test [3], 0.115; in test [4] it was 0.949; in [5], 0.0822; in [6] it was 0.183. Also, the composite z-score in test [8] was -0.125; in test [9], 0.298. In addition, the values for the z-score in [7] and in [10] were 0.163 and 0.114 (inactive), respectively.
